Test results published in PubChem BioAssay.

Experiment: small-molecule binders of probe aNOTCH3, primary screen, biochemical, small-molecule microarray, 635/667 nm fluorescence (AID 1120);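 note: probe is a biotin-tagged antibody raised against NOTCH3 rather than NOTCH3 protein; score merges spot fluorescence near 667 nm with spot signal to noise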
Conditions: higher = more signal

Which composite z-score does the source give for `CCOC(=O)C[C@H]1[C@H](OC(=O)c2ccccc2-c2ccccc2)[C@@H](NC(=O)c2ccc(-c3ccccc3)cc2)c2cc(OCCCO)ccc2N1C(=O)c1ccc2ccccc2n1` here?
The composite z-score was 0.0715.

For `C=CCC(OC(C)=O)[C@@H]1[C@@H](N(Cc2ccc(-c3ccccc3)cc2)C(=O)Cc2ccc(F)cc2)c2cc(OCCCO)ccc2N1C(=O)Cc1ccc(OC)cc1` (stereo not given in full), which composite z-score is on record?
The composite z-score was -0.0817.

With `O=C(NCC(F)(F)F)[C@@H]1c2ccccc2C(=O)N(Cc2ccc(OC(F)(F)F)cc2)[C@H]1c1ccc(CO)cc1` as the molecule, how does the composite z-score read?
The composite z-score was -0.0647.

For `COC(=O)CCCCCCC(=O)Nc1ccc(NC(=O)CCCC[P+](c2ccccc2)(c2ccccc2)c2ccccc2)cc1`, which composite z-score is on record?
Its composite z-score is 0.116.

With `CCCCCCc1nc(C2CC2)cc2c1[Si](C(C)C)(C(C)C)OC2` as the molecule, how does the composite z-score read?
Its composite z-score is -0.197.

Which composite z-score does the source give for `O=C1O[C@H](c2ccccc2)[C@H](c2ccccc2)N2[C@H]1[C@@H](C(=O)Nc1nc3ccccc3s1)[C@]1(C(=O)Nc3ccccc31)[C@H]2c1ccc(OCCO)cc1` here?
The composite z-score was 0.23.

Which composite z-score does the source give for `C=C(/C(=C/C[C@H](OC(=O)c1ccncc1)c1ccc(CO)o1)c1cc(C(=O)OC)ccc1OC)C(C)C` here?
The composite z-score was -0.0414.

Which composite z-score does the source give for `CN(C)C(=O)[C@@]1(CCS(=O)(=O)c2ccccc2)N=C(c2ccc(OCCCO)cc2)O[C@H]1c1ccccc1` here?
The composite z-score was 0.413.

Which composite z-score does the source give for `O=C1OCCC/C=C\[C@H]2OC34C=CCN(CCN5CCOCC5)C(=O)[C@H]3N(CCCCCCO)C(=O)[C@@H]4C12` (stereo not given in full) here?
The composite z-score was -0.0947.

For `O=C1C2C=CC(C(O)c3ccc(Br)cc3)N(Nc3ccccc3F)C2C(=O)N1c1ccccc1` (stereo not given), which composite z-score is on record?
The composite z-score was -0.038.

For `CCCCC(=C=CC[C@@H](O)c1ccccc1OCCO)C[C@@H](O)COCc1ccccc1`, which composite z-score is on record?
Its composite z-score is -0.281.

With `O=C1O[C@@H](c2ccccc2)[C@@H](c2ccccc2)N2[C@@H](c3ccc(O)cc3)[C@]3(C(=O)Nc4ccc(C#CC5=CCCCC5)cc43)[C@@H](C(=O)NC[C@H](O)c3ccccc3)[C@H]12` as the molecule, how does the composite z-score read?
The composite z-score was 0.274.

For `NC(=O)NCC#Cc1ccc2c(c1)[C@]1(C(=O)N2)[C@H](C(=O)NC[C@H](O)c2ccccc2)[C@H]2C(=O)O[C@H](c3ccccc3)[C@H](c3ccccc3)N2[C@@H]1c1ccc(OCCO)cc1`, which composite z-score is on record?
The composite z-score was 0.233.

For `CC(C)N1CC=CC23O[C@@H]4C=CCOC(=O)[C@@H]4[C@H]2C(=O)N(CCCO)[C@@H]3C1=O` (stereo not given in full), which composite z-score is on record?
The composite z-score was -0.145.

Which composite z-score does the source give for `N#Cc1ccc(C(O)C2C=CC3C(=O)N(c4ccccc4)C(=O)C3N2Nc2ccccc2)cc1` (stereo not given) here?
The composite z-score was 0.194.

Which composite z-score does the source give for `CCCCN1CC=CC23O[C@@H]4/C=C\CCC(C)OC(=O)C4[C@H]2C(=O)N(C(CO)C(C)C)[C@@H]3C1=O` (stereo not given in full) here?
Its composite z-score is -0.126.

With `C=CCN1Cc2ccccc2[C@H]2OC(c3ccc(OCCCO)cc3)=N[C@@]2(CC=C)C1=O` as the molecule, how does the composite z-score read?
Its composite z-score is 0.133.

Which composite z-score does the source give for `CC(CO)N1C(=O)[C@@H]2[C@H]3C(=O)OCC=C[C@H]3OC23C=CCN(CCN2CCOCC2)C(=O)[C@@H]13` (stereo not given in full) here?
The composite z-score was -0.152.

For `CCCCCCc1nc(-c2cc(C)c(OC)c(C)c2)c(C)c2c1[Si](C(C)C)(C(C)C)OC2`, which composite z-score is on record?
Its composite z-score is -0.165.

Which composite z-score does the source give for `C=C(COC)/C(=C/C[C@H](OC(=O)c1ccncc1)c1ccccc1OCCO)c1cnc2ccccc2c1` here?
The composite z-score was 0.0964.

With `CO[C@H]1O[C@H](CO)[C@@H](OC(=O)Nc2ccc3c(c2)OCO3)[C@H](OC(=O)c2cc3ccccc3[nH]2)[C@H]1OC(=O)c1cc2ccccc2[nH]1` as the molecule, how does the composite z-score read?
Its composite z-score is -0.0932.

With `O=C1N(Cc2ccccc2)c2ccccc2[C@@H]2OC(c3ccc(OCCCO)cc3)=N[C@]12Cc1ccccc1` as the molecule, how does the composite z-score read?
Its composite z-score is -0.0362.

With `CCOC(=O)c1ccc(NC(=O)O[C@H]2[C@H](OC(=O)Nc3ccc4c(c3)OCO4)[C@@H](OC(=O)Nc3ccc4c(c3)OCO4)[C@@H](OC)O[C@@H]2CO)cc1` as the molecule, how does the composite z-score read?
The composite z-score was 0.291.

With `C=CCC(OC(C)=O)[C@@H]1[C@@H](N(Cc2cccc3ccccc23)C(=O)Cc2ccc(OC)cc2)c2cc(OCCCO)ccc2N1C(=O)c1ccc2ccccc2n1` (stereo not given in full) as the molecule, how does the composite z-score read?
Its composite z-score is 0.0224.

For `COCCCNC(=O)[C@@]1(Cc2ccccc2CN=[N+]=[N-])N=C(c2ccc(OCCCO)cc2)O[C@H]1c1ccccc1`, which composite z-score is on record?
The composite z-score was 0.269.

For `COC(=O)[C@@]1(Cc2ccccc2)[C@H]2c3cc(C(=O)N(C)C)n(CCc4ccc(O)c(OC)c4)c3C[C@H]2CN1C(=O)c1ccccc1`, which composite z-score is on record?
Its composite z-score is 0.742.

With `CN1C(=O)C2C=CC(C(O)COCc3ccccc3)N(N(c3ccccc3)c3ccccc3)C2C1=O` (stereo not given) as the molecule, how does the composite z-score read?
The composite z-score was 0.227.

For `CC(c1ccccc1)C(O)C1C=CC2C(=O)N(c3ccccc3)C(=O)C2N1Nc1ccc([N+](=O)[O-])cc1` (stereo not given), which composite z-score is on record?
Its composite z-score is 0.158.

Which composite z-score does the source give for `[N-]=[N+]=NCc1ccccc1[C@H]1OC(c2ccc(OCCCO)cc2)=N[C@@]1(CCS(=O)(=O)c1ccccc1)C(=O)N1CCCCC1` here?
Its composite z-score is 0.268.

For `[N-]=[N+]=Nc1ccccc1C[C@]1(C(N)=O)N=C(c2ccc(OCCCO)cc2)O[C@H]1c1ccccc1N=[N+]=[N-]`, which composite z-score is on record?
Its composite z-score is 0.231.

With `COc1cc(CO)cc(I)c1O[C@H]1C=C(C(=O)NCCO)C[C@@H](NCc2ccc(F)cc2)[C@@H]1O` as the molecule, how does the composite z-score read?
The composite z-score was -0.118.

With `CCCC[C@@H]1C[C@H]1[C@@H](NC(=O)c1cccs1)c1ccc(C(F)(F)F)cc1` as the molecule, how does the composite z-score read?
Its composite z-score is 0.0026.

With `COCCOC(=O)N1C(=O)[C@@]2(c3cc(C#CC4=CCCCC4)ccc31)[C@H](C(N)=O)[C@H]1C(=O)O[C@H](c3ccccc3)[C@H](c3ccccc3)N1[C@@H]2c1ccccc1OCCO` as the molecule, how does the composite z-score read?
Its composite z-score is -0.0057.

Which composite z-score does the source give for `O=C1OCCC=C[C@H]2OC34C=CCN(Cn5nnc6ccccc65)C(=O)[C@H]3N(CCCCCCO)C(=O)[C@@H]4C12` (stereo not given in full) here?
The composite z-score was -0.429.

With `Cc1ccc(S[C@]2(C(=O)O)CC(=O)N(Cc3cc(C(F)(F)F)cc(C(F)(F)F)c3)[C@@H]2c2ccc(CO)cc2)cc1` as the molecule, how does the composite z-score read?
Its composite z-score is -0.512.
